Screening data: PubChem BioAssay, several laboratories
Shown are actives, neighbours in structure and some others; about 5.9% of the full set was active somewhere.
Rtt109 Vps75 = inhibitors of C. albicans Rtt109/Vps75 HAT, primary screen, biochemical, ThioGlo CoA-SH fluorescence, plate reader; Histone acetyltransferase RTT109 (Candida albicans (strain SC5314 / ATCC MYA-2876)), …; purified Rtt109/Vps75, 4 h; inhibition, % at 34.9 µM; 330,000 tested, 0.16% active;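 active = inhibition of at least 50% in every replicate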
PRMT1 FP inh = PRMT1 methyltransferase inhibitors, primary screen, biochemical, fluorescence polarization. Protein arginine N-methyltransferase 1 (Homo sapiens), Q99873. recombinant PRMT1, activity-based probe fluorescence polarization. inhibition, % at 2.79 µM. 370,000 tested, 1.3% active. AID 652257, 2013;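 active = inhibition above about 21% made by adding two undisclosed values, limit read from the data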
rCAG RNA binder = binders of r(CAG) RNA repeats, primary screen, biochemical, fluorescence | r(CAG) RNA repeat, TO-PRO-1 dye displacement fluorescence | inhibition, % at 3 µM | 370,000 tested, 1.3% active | AID 651821, 2012;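 active = inhibition above the plate cutoff, the mean of all test compounds on that plate plus 3 SD, cut at about 35% in these data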;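 also: 0% = DMSO alone and 100% = 100 µM mitoxantrone as full dye displacement; higher means more dye released from RNA so lower well fluorescence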
LANA-H2A inh = blockers of LANA interaction with H2A/H2B – biochemical, FP readout, HTS, primary screen; 320,000 tested, 0.6% active; cell-free LANA-H2A/H2B peptide, fluorescence polarization; AID 2629, 2010; inhibition, % (no concentration beside the values); in the data active = inhibition mostly above about 10%, no sharp cut-off; inactive = mostly below about 6.7%
Target sequence (Q9QR71 whole entry, looked up): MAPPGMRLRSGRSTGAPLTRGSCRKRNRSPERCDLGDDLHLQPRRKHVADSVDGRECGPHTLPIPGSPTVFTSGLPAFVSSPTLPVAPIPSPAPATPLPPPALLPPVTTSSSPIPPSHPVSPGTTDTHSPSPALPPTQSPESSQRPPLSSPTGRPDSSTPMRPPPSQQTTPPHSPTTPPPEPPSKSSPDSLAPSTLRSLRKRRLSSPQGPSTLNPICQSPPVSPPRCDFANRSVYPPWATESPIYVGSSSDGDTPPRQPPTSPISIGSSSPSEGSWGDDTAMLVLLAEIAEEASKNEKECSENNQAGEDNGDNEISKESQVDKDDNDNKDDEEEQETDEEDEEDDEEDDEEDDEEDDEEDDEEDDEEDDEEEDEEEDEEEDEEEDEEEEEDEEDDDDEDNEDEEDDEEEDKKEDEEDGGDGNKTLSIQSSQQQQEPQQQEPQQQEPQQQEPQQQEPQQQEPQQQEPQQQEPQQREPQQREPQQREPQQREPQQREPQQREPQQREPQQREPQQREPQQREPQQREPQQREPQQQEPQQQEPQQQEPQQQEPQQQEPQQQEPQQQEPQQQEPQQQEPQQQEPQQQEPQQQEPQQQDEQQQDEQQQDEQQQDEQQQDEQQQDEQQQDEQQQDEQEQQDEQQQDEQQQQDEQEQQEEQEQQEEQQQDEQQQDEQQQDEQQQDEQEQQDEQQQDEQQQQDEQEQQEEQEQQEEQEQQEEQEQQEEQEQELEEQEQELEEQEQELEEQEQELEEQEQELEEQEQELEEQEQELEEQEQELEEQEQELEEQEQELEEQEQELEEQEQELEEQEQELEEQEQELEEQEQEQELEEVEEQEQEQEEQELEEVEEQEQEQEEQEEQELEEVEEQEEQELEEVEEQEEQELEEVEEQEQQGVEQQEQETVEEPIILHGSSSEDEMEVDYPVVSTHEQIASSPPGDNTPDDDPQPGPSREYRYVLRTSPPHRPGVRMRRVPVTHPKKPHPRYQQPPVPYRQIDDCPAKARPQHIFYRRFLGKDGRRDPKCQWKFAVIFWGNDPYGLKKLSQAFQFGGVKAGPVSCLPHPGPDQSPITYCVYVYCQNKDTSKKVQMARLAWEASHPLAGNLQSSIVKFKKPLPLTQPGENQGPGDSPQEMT
ALR H2O2 inh = inhibitors of human ALR sulfhydryl oxidase, primary screen, biochemical, H2O2 detection, HRP-luminol luminescence, single point | purified ALR, DTT oxidation | inhibition, % (no concentration beside the values) | 290,000 tested, 3.8% active | FAD-linked sulfhydryl oxidase ALR (Homo sapiens), P55789;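 active = mean replicate inhibition above about 79%, with every replicate also reaching it, limit read from the data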
ABHD5 PLIN5 PPI = ABHD5-PLIN5 interaction inhibitors, primary screen, cell lysate, split luciferase complementation, luminescence; Perilipin-5 (Homo sapiens) + 1-acylglycerol-3-phosphate O-acyltransferase ABHD5 (Homo …; Split G. princeps luciferase complementation, 4 h; inhibition, % at 4 µM; 360,000 tested, 0.78% active; AID 602281, 2012;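 active = inhibition above the mean inhibition across every tested compound plus 3 SD, cut at about 22% in these data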;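 also: 0% = DMSO only wells and the 100% control is not disclosed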
PRMT1 confirm = PRMT1 methyltransferase inhibitors, confirmation, biochemical, fluorescence polarization, triplicate | AID 687036, 2013 | inhibition, % at 2.79 µM | shares compounds with PRMT1 FP inh | recombinant His-PRMT1, activity-based probe fluorescence polarization | 3,300 tested, 42% active;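 active = mean inhibition across replicates above the hit cutoff derived for the earlier primary screen, cut at about 22% in these data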
Starred values were filed as active, the others as inactive.

NS(=O)(=O)c1cccc(NC(=O)CSc2nc3ccccc3c(=O)n2Cc2ccco2)c1 was read as Rtt109 Vps75 3.7, PRMT1 FP inh 79.9*, rCAG RNA binder 17.6, LANA-H2A inh -1.6, ABHD5 PLIN5 PPI 18.9 and PRMT1 confirm 6.3.
Screening CN=C(c1ccco1)n1c(=S)nc(-c2ccco2)n(C)c1=S returned Rtt109 Vps75 8.4, PRMT1 FP inh 30.3*, rCAG RNA binder 11.1, LANA-H2A inh 4.0, ALR H2O2 inh -11.2, ABHD5 PLIN5 PPI -26.3 and PRMT1 confirm 22.9*.
Screening COC(=O)C1=C(C)N(Cc2ccc(C(F)(F)F)cc2)C(=NCc2ccc3c(c2)OCO3)NC1c1ccccc1 (stereo not drawn) returned PRMT1 FP inh -6.8 and rCAG RNA binder 12.5.
`Fc1ccc(/C=N/Nc2nccnc2Cl)cc1` gave Rtt109 Vps75 -3.2, PRMT1 FP inh -3.3, rCAG RNA binder -2.6, LANA-H2A inh -1.3, ALR H2O2 inh 9.5 and ABHD5 PLIN5 PPI 11.5.
For O=C(Nc1cc(-c2ccccc2)[nH]n1)c1ccccc1F the results were PRMT1 FP inh -1.6, rCAG RNA binder -0.1, LANA-H2A inh 6.5, ALR H2O2 inh 49.3 and ABHD5 PLIN5 PPI 1.2.
Screening COC(=O)[C@]12C[C@H](CC(=O)NCc3cccc4ccccc34)C(=O)N(Cc3ccc(Cl)cc3Cl)C1=C[C@H](COCc1ccccc1)O[C@@H]2C returned PRMT1 FP inh 68.4*, rCAG RNA binder 12.4 and PRMT1 confirm 0.9.
Cc1noc(NS(=O)(=O)c2ccc(N/C=C\C(=O)c3ccccc3)cc2)c1C was read as Rtt109 Vps75 -3.9, PRMT1 FP inh 0.2, rCAG RNA binder 14.7, LANA-H2A inh -2.1, ALR H2O2 inh 13.3 and ABHD5 PLIN5 PPI -0.8.
Screening CCN(CC)CCSC(=O)C(c1ccccc1)c1ccccc1 returned PRMT1 FP inh 75.6*, rCAG RNA binder -1.4, ABHD5 PLIN5 PPI -8.2 and PRMT1 confirm 40.1*.
Screening CC1=C(C(=O)O)N2C(=O)C(NC(=O)c3nn(C)c(C)c3Cl)C2SC1 (stereo not drawn) returned Rtt109 Vps75 -26.5, PRMT1 FP inh 28.7*, rCAG RNA binder 5.5, LANA-H2A inh -3.0, ABHD5 PLIN5 PPI -8.2 and PRMT1 confirm 38.2*.
`Cc1ccnc(NC(c2ccsc2)c2ccc3ccc(C)nc3c2O)c1` (stereo not drawn) gave PRMT1 FP inh 44.4*, rCAG RNA binder 0.8, LANA-H2A inh 1.0, ALR H2O2 inh -4.9, ABHD5 PLIN5 PPI 11.9 and PRMT1 confirm 49.5*.
`O=C(CSCCc1ccccn1)Nc1cccnc1Cl` gave Rtt109 Vps75 -7.9, PRMT1 FP inh 13.8, rCAG RNA binder 0.0, LANA-H2A inh -1.6, ALR H2O2 inh 8.1 and ABHD5 PLIN5 PPI -7.3.
`COC(=O)c1c(-c2cccnc2)csc1NC(=O)c1cc(C)on1` gave Rtt109 Vps75 -12.7, PRMT1 FP inh 28.8*, rCAG RNA binder 3.5, LANA-H2A inh -5.2, ABHD5 PLIN5 PPI -13.4 and PRMT1 confirm 12.1.
CCOc1ccc(C2CC=C(C(=O)O)CN2S(=O)(=O)c2ccc(C)cc2)cc1 (stereo not drawn) was read as PRMT1 FP inh 2.3 and rCAG RNA binder 19.9.
COc1ccc2nc(-c3cccc(N)c3)[nH]c2c1 was read as Rtt109 Vps75 -2.7, PRMT1 FP inh -6.8, rCAG RNA binder 0.1, LANA-H2A inh 9.6 and ABHD5 PLIN5 PPI -2.2.
